Source: PubChem (several laboratories)
Hits are enriched below; roughly 4.5% of the tested compounds scored in any of these assays.
SKKanGAS inh: SKKanGAS growth inhibition. S. pyogenes SKKanGAS, kanamycin growth, BacTiter-Glo, 6 h. inhibition, % at 7.5 µM. 300,000 tested, 1.3% active. AID 1662;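 active means mean replicate score, as percent of positive control median, at least 50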;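 further: strain carries kanamycin resistance gene driven by streptokinase promoter and grows in 40 µg/ml kanamycin; loss of luminescence reflects streptokinase promoter inhibition or plain growth inhibition; 0% = median of DMSO wells and 100% = positive control at its reference dose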
tim23-1 inh: tim23-1 yeast growth inhibition; S. cerevisiae tim23-1 growth, BacTiter-Glo luminescence, 24 h; inhibition, % at 20 µM; 330,000 tested, 1.3% active;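 active means growth inhibition of the mutant yeast at or above 50%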;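 further: temperature-sensitive mutant grown at 25 °C; plate controls were DMSO-treated mutant yeast for no effect and medium wells lacking yeast for full effect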
TIM10 inh: growth inhibitors of TIM10 yeast strain; S. cerevisiae TIM10 strain growth, BacTiter-Glo luminescence, 24 h; inhibition, % at 10 µM; 330,000 tested, 1.4% active;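 active means inhibition of 40% or more at the single tested concentration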;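 further: wild-type TIM10 isogenic control strain grown at permissive 25 °C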
NLRP3 yeast inh: blocks the NALP3 inflammasome reconstituted in yeast. Yeast reconstituted NLRP3/ASC/caspase-1, beta-gal luminescence, 24 h. inhibition, % at 10 µM. 330,000 tested, 0.39% active. AID 2825;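 active means inhibition of 50% or more; inactive means inhibition below 50%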;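 further: plate controls were induced DMSO wells for no effect and uninduced yeast grown without galactose for full effect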
PfHsp90 set2: growth inhibition of yeast expressing Plasmodium Hsp90; S. cerevisiae expressing PfHsp90, BacTiter-Glo ATP, 48 h; yeast lacking PDR1 and PDR3 efflux regulators; inhibition, % at 9.4 µM; 310,000 tested, 0.32% active; AID 504621;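 active means every replicate shows inhibition above about 80%, whatever the replicate mean, limit read from the data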;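 further: 0% = DMSO neutral controls and 100% = 20 µM radicicol positive controls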
tim10-1 inh: tim10-1 yeast growth inhibition | S. cerevisiae tim10-1 ts strain growth, BacTiter-Glo, 24 h | 330,000 tested, 2.2% active | inhibition, % at 20 µM;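 active means inhibition of at least 40%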;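 further: mutant grown at 25 °C; 0% = DMSO wells with yeast and 100% = wells holding no yeast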
tim10-1 confirm: tim10-1 yeast growth inhibition, confirmed | 7,400 tested, 56% active | inhibition, % at 20 µM | S. cerevisiae tim10-1 ts strain growth, BacTiter-Glo, 24 h | AID 463213 | shares compounds with tim10-1 inh;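 active means inhibition of yeast growth at or above a set limit in either of two repeat tests at 20 µM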;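 further: tim10-1 mutant grown at permissive 25 °C to find synthetic lethal compounds; 0% = DMSO yeast wells and 100% = medium wells without yeast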
The depositor's hits bear a star; / = no result given.

SMILES	SKKanGAS inh	tim23-1 inh	TIM10 inh	NLRP3 yeast inh	PfHsp90 set2	tim10-1 inh	tim10-1 confirm
CCN(CC)CCN(C(=O)c1ccc2c(c1)OCCO2)c1nc2ccc(C)cc2s1	0	15	20	22	8	44*	27
CCOc1ccc(-n2c(CCc3ccccc3)n[nH]c2=S)cc1	-3	17	24	13	-13	41*	18
COc1cccc(NC(=O)C2C3CCC4C(CCC32)C4(Cl)Cl)c1 (centres undefined)	2	11	2	1	-71	42*	29
CCOC(=O)N1CCN(C(=O)c2cc(-c3ccc(F)cc3)[nH]c2C)CC1	1	11	15	-5	/	18	/
CCCC(=O)Nc1cc(C)c(NC(=O)C23CC4CC(CC(C4)C2)C3)cn1	3	24	36	19	4	42*	32*
CC(C)NC(=O)c1c(O)c2cccc3c2n(c1=O)CCC3	-4	3	3	14	1	18	/
COc1ccc(N2CC(C(=O)N3CCN(c4ccccc4OC)CC3)CC2=O)cc1 (centres undefined)	2	8	5	13	13	-4	/
O=C(N/N=C/c1ccccc1)c1ccco1	1	15	-2	8	19	-14	/
COc1ccc(C(=O)ON=C2C=C(C)C(=O)C(C)=C2)cc1	3	36	22	-6	16	48*	21
O=C(Nc1ncnc2sc3c(c12)CCCCC3)c1ccccc1	3	42	29	6	/	30	/
CC(=O)c1ccc(N2CCC(c3cc(-c4ccc(Cl)cc4Cl)n[nH]3)CC2)c([N+](=O)[O-])c1	80*	16	36	13	/	44*	22
CC(C)C(OC(=O)c1nsc(Cl)c1Cl)C(=O)NCc1ccccc1 (centres undefined)	-8	24	20	19	-2	2	/
CC(C)(C)c1ccc(COn2c(=O)c(-c3ccco3)[n+]([O-])c3ccccc32)cc1	11	49	26	5	-28	50*	22
Oc1ccccc1-c1nc(NCc2cccnc2)c2ccccc2n1	17	46	27	15	-10	49*	57*
Oc1c(Cl)cc(Cl)cc1CNc1ccc(Br)cn1	20	34	17	-9	-17	55*	63*
O=C(O)c1cccc2c1-c1ccc([N+](=O)[O-])cc1C2=O	/	/	/	/	-2	/	/
CCN(CC)c1ccc(Nc2nc(-c3cccnc3)cs2)cc1	-5	30	2	34	9	49*	33*
CCc1nc2c(c(=O)c3ccccc3n2C)c(=O)n1C1CCCCCC1	22	45	-2	38	23	41*	11
N/C(Cc1ccc([N+](=O)[O-])cc1)=N\OC(=O)c1ccco1	2	26	27	11	-24	21	/
Cc1nn(Cc2ccc(C(=O)Nc3ccccc3F)cc2)c(C)c1Cl	-3	11	11	23	-5	41*	26
CCn1c(SCC(=O)Nc2nc3ccccc3s2)nc2c(c1=O)SC(C)C2 (centres undefined)	0	28	-15	14	/	15	/
CCOc1ccc(-n2c(=O)c3sccc3n(CC(=O)NCC3CCCO3)c2=O)cc1 (centres undefined)	2	12	-6	5	8	-5	/
CCn1c2ccccc2c2nnc(SCc3ccccc3)nc21	16	36	9	18	-14	44*	27
S=C(NCCCNC(=S)Nc1ccccc1)Nc1ccccc1	2	22	5	1	-2	10	/
COc1ccc(C(=O)C(C)N(C(=O)c2ccc(Cl)cc2Cl)N2C(=O)C3C4C=CC(C4)C3C2=O)cc1 (centres undefined)	0	42	22	10	24	47*	21
Cc1cccc(N2CCN(CC(=O)N(C3CCCC3)C3CCS(=O)(=O)C3)CC2)c1C (centres undefined)	/	15	13	-5	-10	14	/
Cc1cc(C)n2nc(C(=O)OCC(=O)Nc3ccc(F)cc3F)nc2n1	1	9	18	8	-13	-1	/
